Assay outcomes: PubChem, National Center for Advancing Translational Sciences (NCATS)
TDP1 cell CPT – DT40-hTDP1 cell growth loss with CPT | chicken DT40 Tdp1-/-;hTDP1 cells + 20 nM CPT, ATP luminescence, 48 h | Potency, µM (highest dose often 46.2 µM), most hits filed as inhibitors | 420,000 tested, 12% active; also: nearly all actives have a fitted effect of over 55% in size
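Chicken DT40 Tdp1-/- cells stably complemented with human TDP1 were seeded at 400 cells/well in medium containing 20 nM camptothecin, exposed to pin-transferred compounds, and grown at 37 °C for at least 48 hr. Viability was read as ATP luminescence.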
CtBP-E1A blk – inhibitors of CtBP/E1A interaction; AlphaScreen GST-E1A/His-CtBP binding, 1536-well; hits give low values; activity change, % (test concentration not listed); 340,000 tested, 0.49% active; AID 651724; in the data active = activity change below about -65%; inconclusive = mostly about -30% to -63%
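Protein mix (5X: 125 nM each GST-E1A, His-CtBP) was incubated with pinned compound 2 h at 37 deg C in dark, in 50 mM Tris pH 8.0 buffer with 300 mM NaCl. Glutathione donor and nickel acceptor beads followed; AlphaScreen signal read after 1 h.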
TDP1 block – blocks human tyrosyl-DNA phosphodiesterase 1; recombinant TDP1, AlphaScreen DNA substrate cleavage; Potency, µM (highest dose often 130 µM), most hits filed as inhibitors; 350,000 tested, 0.28% active; also: nearly all actives have a fitted effect of over 40% in size
Target sequence (Q9NUW8 whole entry, looked up): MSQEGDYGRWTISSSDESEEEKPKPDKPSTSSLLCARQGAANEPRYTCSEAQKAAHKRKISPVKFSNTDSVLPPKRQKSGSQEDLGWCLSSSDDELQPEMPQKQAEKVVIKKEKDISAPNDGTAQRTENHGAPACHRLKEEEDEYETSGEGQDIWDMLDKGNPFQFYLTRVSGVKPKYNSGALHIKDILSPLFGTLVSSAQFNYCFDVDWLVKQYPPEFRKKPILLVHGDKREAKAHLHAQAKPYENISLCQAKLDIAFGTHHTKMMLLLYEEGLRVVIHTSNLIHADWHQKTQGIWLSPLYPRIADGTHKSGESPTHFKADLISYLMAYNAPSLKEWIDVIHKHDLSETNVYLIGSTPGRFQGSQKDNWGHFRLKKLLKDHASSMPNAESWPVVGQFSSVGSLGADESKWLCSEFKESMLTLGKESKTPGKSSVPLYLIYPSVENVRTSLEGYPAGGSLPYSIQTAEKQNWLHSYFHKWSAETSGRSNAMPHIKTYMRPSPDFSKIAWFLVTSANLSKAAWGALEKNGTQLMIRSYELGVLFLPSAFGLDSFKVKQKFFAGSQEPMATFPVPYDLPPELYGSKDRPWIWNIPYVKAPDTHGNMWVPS
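E. coli-derived human Tdp1, 1 nM final. Cpd preinc 15 min RT; substrate 15 nM final, 5 min RT; AS bead mix 10 ug/ml final, 10 min RT. Signal loss = tyrosine-FITC cleavage. No-enzyme wells = max signal.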
DT40 TDP1 no CPT – qHTS for Inhibitors of human tyrosyl-DNA phosphodiesterase 1 (TDP1): qHTS in cells in absence of CPT. DT40 Tdp1-/- hTDP1 cells, no CPT, ATP luminescence, 48 h. Potency, µM (top dose mostly 46.2 µM), usual class: inhibitors. 420,000 tested, 15% active. AID 686978, 2013; also: nearly all actives have a fitted effect of over 55% in size
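Luminescent ATP content (CellTiter-Glo) served as the growth readout. Knockout chicken DT40 cells expressing human TDP1 were exposed to compounds without camptothecin for a minimum 48 hr at 37 °C.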
Six1-Eya2 inh – Six1/Eya2 interaction inhibition. Q15475+O00167. AlphaScreen GST-Six1/His-Eya2 binding, biochemical; hits give low values. activity change, % (no concentration beside the values). 360,000 tested, 0.56% active. AID 651725; in the data active = activity change below about -65%; inconclusive = mostly about -30% to -63%
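Six1/Eya2 binding was read as AlphaScreen signal after compounds were pinned into GST-Six1 plus His-tagged Eya2 (5X stock 250/500 nM) in pH 8.0 Tris/NaCl/TCEP buffer, beads added, then incubated 1 h, 37 C, dark.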
IL-1B inflam inh – blocks inflammasome-driven IL-1 beta release; THP-1 LPS/ATP IL-1B secretion, AlphaLISA, 16 h; hits give low values; activity change, % at 57.5 µM; 360,000 tested, 4.7% active; in the data active = activity change below about -50%; inconclusive = mostly about -30% to -49%
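THP-1 cells pretreated 1 hr with compounds (up to 57.5 uM final), then stimulated with LPS (250 ng/mL final) plus ATP (1.25 mM final); secreted IL-1B measured by AlphaLISA after 16 hr, decreased signal indicating inhibition.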
Numbers stand for hits; i = inactive; ? = inconclusive; nt = not tested or not shown; [ ] = remark or other dose. Compounds with a hit are over-represented: about 18% of the library has one in this group of screens. Unless noted, calls follow the shape of the dose curve; as a rule, active = well fitted curve in the direction sought with a large enough effect; inconclusive = small, poorly fitted or top-dose-only effect, or another doubt; inactive = no such curve, though single readings can be large; an effect the other way counts as inactive or inconclusive.

SMILES	TDP1 cell CPT	CtBP-E1A blk	TDP1 block	DT40 TDP1 no CPT	Six1-Eya2 inh	IL-1B inflam inh
CCOCCCN(C(=O)Cn1nnc(-c2ccc(C)o2)n1)C(C(=O)NCC1CCCO1)c1ccc(F)cc1 (centres undefined)	i	i	i	i	i	i
CCc1ccc(NC(=O)Cn2nc(SC)c(S(=O)(=O)c3ccc(OC)cc3)c2N)cc1	i	nt	i	i	nt	nt
COc1cc2nc(CN3CCN(S(=O)(=O)c4ccccc4)CC3)[nH]c(=O)c2cc1OC	i	i	i	i	i	i
O=C1[C@H](Cc2ccccc2)NCC=CC[C@H](c2ccc(Cl)cc2)N1Cc1ccc(Cl)cc1	23µM	nt	nt	16µM	i	-66
O=C(c1ccc(S(=O)(=O)Nc2ccc(F)cc2)cc1)N1CCN(C(=O)c2ccco2)CC1	13µM	i	i	11.6µM	i	i
COc1ccc(NC(=O)COC(=O)c2cc3c(s2)CCC3)cc1	16µM	i	14µM	?	i	i
Cc1ccc(CNc2nc(C)cs2)cc1	i	i	i	i	i	-58.0
CCOc1ccc(CCNC(=O)CS(=O)Cc2nc(-c3ccc(C)cc3)oc2C)cc1 (centres undefined)	?	i	i	?	i	?
O=C(Oc1ccccc1)c1ccccc1C(=O)Oc1ccccc1	i	i	nt	i	i	i
CC(=O)Oc1ccc(OC(C)=O)c(SCCCCCCl)c1	2.1µM	i	i	2.9µM	i	-63
CN1CCCC1CN1CCCC1 (centres undefined)	i	i	nt	i	i	i
c1cc2cc(CNc3nc(NCC4CC4)nc4ccsc34)ccc2o1	16µM	i	nt	?	i	-78
COc1ccccc1-c1cc(C(=O)Nc2cc(OC)c(OC)c(OC)c2)no1	0.517µM	nt	i	0.651µM	nt	nt
CN(C)S(=O)(=O)c1ccc(C(=O)NCc2nc3ccccc3s2)cc1	i	i	nt	i	i	i
CC(=O)NC(c1ccc(F)c(F)c1)c1nc(-c2ccncc2)cs1 (centres undefined)	18.4µM	i	nt	14.6µM	i	i
CCc1ccccc1Nc1nn2c(=O)c3ccc(C(=O)NCc4ccccc4Cl)cc3nc2s1	?	nt	i	9.2µM	nt	nt
O=C(CN1CCN(S(=O)(=O)c2cccs2)CC1)N1CCCCC1	i	i	i	i	i	i
Cc1ccn2c(=O)nc(SCC(=O)N3N=C(c4cccs4)CC3c3ccc(F)cc3)nc2c1 (centres undefined)	?	i	i	18µM	i	i
Cn1c(SCC(=O)c2ccc3c(c2)Cc2ccccc2-3)nnc1-c1ccccc1	i	i	i	29.1µM	i	i
Oc1ccc(N=Nc2ccc(Br)cc2)c(O)c1	25.9µM	nt	i	23.1µM	i	i
CCOC(=O)CSc1nc2sc3c(c2c(=O)n1Cc1ccccc1)CC(C)CC3 (centres undefined)	?	nt	i[12.3 µM]	12µM	nt	nt
COCCNc1ncncc1-c1c(C)noc1C	i	nt	nt	i	nt	nt
CC1(C)N=C(N)N=C(N)N1c1ccccc1	0.731µM	i	i	0.13µM	i	i
COc1ccc(NC(=O)C(=O)NCCc2ccccc2)cc1OC	i	nt	i	?	nt	nt
COc1ccc2nc(N3CCCCC3)c(C#N)cc2c1	?	i	40µM	i	i	i
SMILES	TDP1 cell CPT	CtBP-E1A blk	TDP1 block	DT40 TDP1 no CPT	Six1-Eya2 inh	IL-1B inflam inh
CCCCOc1ccc(C2(C)NC(=O)NC2=O)cc1 (centres undefined)	?	i	nt	18µM	i	i
Cc1oc2ccc(OC(C(=O)O)c3ccccc3)cc2c1C(=O)O (centres undefined)	i	i	nt	i	i	i
CN1CCN(c2c(F)cc3c(=O)c(C(=O)O)cn4c3c2SCC4)CC1	13µM	i	i	12µM	i	i
Cc1cc(Br)cn2c(Cc3cccc(F)c3)c(-c3ccccc3)nc12	29µM	i	nt	18µM	i	i
Cc1ccc(-c2nc(N)sc2CC(=O)OCC(=O)NCCC(C)C)cc1	i	i	i	i	i	i
CCCCC1=NN(C(=O)c2cccnc2)C(O)(C(F)(F)F)C1 (centres undefined)	1.5µM	i	i	1µM	i	i
COc1ccc(C2SCC(=O)N2CCc2ccc(OC)c(OC)c2)cc1 (centres undefined)	7.3µM	i	i	5.2µM	i	i
c1ccc(-c2cccc(N3CC4(CCNCC4)C3)c2)cc1	9.2µM	nt	nt	9.2µM	nt	nt
CCOC(=O)[C@@H]1[C@H]2COc3ccccc3[C@H]2N2C(=O)N(c3ccc(C)cc3)C(=O)[C@]12C	i	i	nt	i	i	i
COc1ccc(N/N=C(/C(N)=O)C2=NC(C)(C)Cc3ccccc32)cc1	16µM	?	i	16µM	?	i
Oc1ccc2[nH]cnc2c1CN1CCCCC1	i	i	i	i	i	i
CCC(=O)Nc1cc(-c2nnc(OC)c3ccccc23)ccc1N1CCOCC1	i	i	i	?	i	i
COc1cccc(/C=C(/C#N)c2nc3ccccc3[nH]2)c1OC(C)C(=O)O (centres undefined)	i	nt	nt	i	i	i
CN(C)CCNC(=S)Nc1ccc(Cl)cc1	i	i	i	i	i	i
COc1cc(C=O)ccc1OCCCOc1ccc([N+](=O)[O-])cc1	?	i	i	?	i	i
CC(/C=C/C=C/c1ccccc1)=N/NC(=O)CNc1ccccc1C	10µM	i	i	?	i	i
CCC(C)(C)C(=O)Nc1cc([N+](=O)[O-])ccc1Cl	i	i	i	i	i	i
CCOc1ccc(N(C)S(=O)(=O)c2ccc(-c3ccc(=O)[nH]n3)s2)cc1	i	i	i	i	i	i
CC(C)(C)c1ccc(-n2ncc3c2CCCC3NC(=O)c2csnn2)cc1 (centres undefined)	?	i	i	12µM	i	i
Cc1cc2nc(SCC(=O)Nc3nonc3C)c3c(c2cc1C)CCCC3	i	i	i	i	i	i
COc1ccc(-n2c(-c3ccccc3F)nc3c(cnn3-c3ccc(C)cc3)c2=O)cc1	20.6µM	nt	i	13µM	nt	nt
